Measured values published in PubChem BioAssay AID1259343 (VanderVen Lab, College of Veterinary Medicine, Cornell …, 2017).
About 2,900 (47%) of roughly 6,200 compounds were called active. No stated cut-off is given here; in the data, active means inhibition above about 50%; inactive means the rest. So high a share suggests a set chosen from earlier hits. Some of the results follow.

Assay: Mycobacterium tuberculosis growth inhibition, primary screen (AID 1259343)
Conditions: inhibition: at 10 µM, active compounds read high; outcome: 10 uM

Row | SMILES | inhibition
1 | CCc1noc(CSC2=Nc3ccccc3CS2)n1 | 23% (inactive)
2 | CC(C)CSc1nnc(-c2cccc([N+](=O)[O-])c2)o1 | 97.8% (active)
3 | Cc1nnc(NC(=O)C(C)SC(F)(F)F)s1 (stereo not drawn) | 91.5% (active)
4 | O=C1COc2ccc(C3=NNC(=Nc4ccccc4Cl)SC3)cc2N1 | 11.7% (inactive)
5 | CCOC(=O)C(C)Sc1ncnc2c1nnn2-c1ccc(OC)cc1 (stereo not drawn) | 75.5% (active)
6 | Cc1cc(NC(=O)C(C)(C)Oc2ccc(Cl)cc2)n(-c2nc(C)c(C)c(=O)[nH]2)n1 | 100% (active)
7 | O=C(Nc1ccn(-c2ccccc2)n1)C1CCCC1 | 21.5% (inactive)
8 | CN(C)Cc1ccc2ccc3cccc4ccc1c2c34 | 90.5% (active)
9 | CCOc1ccc2oc(C(=O)NC(C)(C)CC)c(C)c2c1 | 64% (active)
10 | C=CCc1c(C)nc2c(-c3ccccc3)cnn2c1NCCOC | 17.5% (inactive)
11 | O=C(Nc1cccc(-c2cccc(F)c2)c1)C1CCN(CCCn2cccn2)CC1 | 89.5% (active)
12 | CCCn1c(=O)c2c(nc3n2CCCN3Cc2ccccc2)n(C)c1=O | 33.4% (inactive)
13 | Cc1ccc(Cn2nc(-c3ccccc3)ccc2=O)cc1 | 70.6% (active)
14 | Clc1ccccc1-c1nc2c(NCCc3ccccc3)nccc2[nH]1 | 60.4% (active)
15 | CCCCCCSc1nnc2nc(C)cc(C)n12 | 58.4% (active)
16 | FC(F)(F)c1nnc(N2CCN(c3ccc(Cl)cc3)CC2)s1 | 18.9% (inactive)
17 | O=C(c1cc(COc2ccc3c(c2)CCCC3)on1)N1CCCCO1 | 92.2% (active)
18 | CC1NC(=S)N(c2cccc(Oc3ccncc3)c2)C1=O (stereo not drawn) | 11.8% (inactive)
19 | CCN(CC)CCCC(C)NC(=O)c1cc(-c2ccc(OC)cc2)nc2cc(C(C)(C)C)nn12 (stereo not drawn) | 58.1% (active)
20 | Clc1ccc(OCCN2CCc3ccccc3C2)cc1 | 87.5% (active)
21 | O=S(=O)(NC1CCc2cc(F)ccc21)c1ccc2c(c1)CCC2 (stereo not drawn) | 10.6% (inactive)
22 | C=CCN1C(=O)C(=O)N(CC(=O)c2cc(C)n(CCCOC)c2C)C1=O | -11.2% (inactive)
23 | Cc1cc(Cn2ccnc2-c2cc3ccc(F)cc3[nH]c2=O)on1 | -7.89% (inactive)
24 | N#CC(=Cc1ccccc1I)c1nc(-c2ccccc2)cs1 | 10.6% (inactive)
25 | Cc1ccc2nc(-c3ccncc3)cc(-c3ccccc3)c2c1 | 53.7% (active)
26 | CCCCc1ccc(NC(=O)CSc2nc3nc(C)cc(C)n3n2)cc1 | -36.7% (inactive)

Row | SMILES | inhibition
27 | Cc1ccc(C(O)c2ncc(-c3ccc(Cl)cc3)[nH]2)cc1 (stereo not drawn) | 36.3% (inactive)
28 | CC(NC(=O)NC(=O)N(C1CCCCC1)S(C)(=O)=O)C1CC2CCC1C2 (stereo not drawn) | 79.8% (active)
29 | N#CC(C#N)=Cc1ccc(-c2ccc(SC(F)F)cc2)o1 | -10.2% (inactive)
30 | CCOC(=O)CNc1c(-c2ccc(C(F)(F)F)cc2)nc2ccc(Br)cn12 | 24.2% (inactive)
31 | CN(CCOc1ccc(F)cc1)Cc1nc2cc(Cl)ccc2c(=O)[nH]1 | -0.34% (inactive)
32 | CC(=O)CSc1nc2sc(C)c(C)c2c(=O)n1C1CCCCC1 | 12% (inactive)
33 | CCC(C(=O)Nc1cc(C2CC2)nn1-c1nc(C)cc(=O)[nH]1)c1ccccc1 (stereo not drawn) | 100% (active)
34 | NC(N)=NCCCCN=C(N)N | 0.43% (inactive)
35 | Cc1cc(C(=O)Nc2nc(C(C)(C)C)cs2)c(C)o1 | 60.2% (active)
36 | O=c1ccc(-c2cccc(Br)c2)nn1Cc1cccc(F)c1 | 48.5% (inactive)
37 | CCOC(=O)Cn1c(=NC(=O)c2ccccc2[N+](=O)[O-])sc2cc(C(C)C)ccc21 | 3.22% (inactive)
38 | COC(=O)c1ccc(N2CCN(Cc3nc(Cc4cccc(F)c4)no3)CC2)cc1 | 59.4% (active)
39 | c1ccc(NC2CCCN(Cc3ccc4nsnc4c3)C2)cc1 (stereo not drawn) | 65.6% (active)
40 | O=C(Nc1ccc(F)cc1F)C1CCN(C(=O)c2cccnc2)CC1 | 85.7% (active)
41 | CCC(C)(C)C1CCC(NC(=O)c2cccc(-n3cnnn3)c2)CC1 (stereo not drawn) | 24.6% (inactive)
42 | O=C1c2ccccc2C(=O)C1c1ccnc2ccccc12 | -13.4% (inactive)
43 | Cc1csc(C(C#N)C(=O)Nc2ccccc2)n1 (stereo not drawn) | -32.9% (inactive)
44 | N#CC(C#N)=C1C=C2C=C(N3CCCCC3)CCC2CC1 (stereo not drawn) | 49% (inactive)
45 | O=C1c2ccccc2C(=O)c2c1ccc(O)c2O | 101% (active)
46 | O=C(NC1CCN(c2ccccc2C(=O)NCc2ccc(F)cc2)CC1)c1ccc(C(F)(F)F)cc1 | -29.8% (inactive)
47 | O=c1cc(CSc2cccc[n+]2[O-])c2c(ccc3ccccc32)o1 | 102% (active)
48 | CCc1c(C)c(C#N)c2[nH]c3ccccc3n2c1=S | 40.8% (inactive)
49 | CS(=O)c1c(Cl)cccc1NC(=O)N1CCN(c2ncc(Cl)cc2Cl)CC1 (stereo not drawn) | -25.6% (inactive)
50 | CCNC(=O)c1cc(Oc2ccc(C)cc2Br)ccn1 | 89.2% (active)
51 | CCCCNC(=S)NN=Cc1cccs1 | 103% (active)
52 | CC(NCc1ccc(C(C)(C)C)cc1)c1ccc(S(C)(=O)=O)cc1 (stereo not drawn) | 59.5% (active)

Row | SMILES | inhibition
53 | Cc1cc(NC(=O)c2ccccc2)n(-c2nc3c(c(=O)[nH]2)CCC3)n1 | -26.4% (inactive)
54 | COc1ccc(-n2nc([N+](=O)[O-])c(=NCCC3=CCCCC3)n2O)cc1 | 95.6% (active)
55 | COc1ccc(NC(=O)c2ccc3c(c2)CCCC3)c(OC)c1 | 10.4% (inactive)
56 | O=C1N=C2OC=C(C(=O)Nc3ccc(-n4cccn4)cc3)N2CCN1 | 60.6% (active)
57 | C=CCN1C(=O)NC(=O)/C(=C/c2ccc(OCc3ccccc3F)cc2)C1=O | 37.1% (inactive)
58 | Cc1cc(CSc2nnc(-c3ccc(C(C)(C)C)cc3)o2)no1 | 85.8% (active)
59 | CCN=c1scc(-c2ccc(OC(F)F)cc2)n1N=Cc1ccc2c(c1)OCO2 | -4.29% (inactive)
60 | COCCOc1nc(-c2ccc(C(F)(F)F)cc2)n(-c2ccc(NC(=O)C(Cl)c3ccccc3)cc2)n1 (stereo not drawn) | 19.5% (inactive)
61 | CC1CCC(N(C(=O)Nc2nccs2)C2CC2)CC1 (stereo not drawn) | 53.1% (active)
62 | CN1CC2([N+](=O)[O-])C=C(Oc3ccc(F)cc3)CC([N+](=O)[O-])(C1)C2 (stereo not drawn) | 94.6% (active)
63 | Cc1cccc(C(=O)Nc2cc(C3CC3)nn2-c2nc(C)cc(=O)[nH]2)c1 | 100% (active)
64 | CC1CCCC(C)N1CCNc1ccc2c(-c3ccc(F)cc3)noc2n1 (stereo not drawn) | 47.2% (inactive)
65 | Cc1ccc(-n2nc(C(=O)c3ccc(Cl)cc3)c(N)c(C#N)c2=O)cc1 | 94.6% (active)
66 | CCOC(=O)N1CCC(NS(=O)(=O)CCCOc2ccc(F)cc2)CC1 | 45% (inactive)
67 | Oc1ccc(Br)cc1C=Nn1cc(-c2ccccc2)[nH]c1=S | 25.5% (inactive)
68 | O=S(=O)(Nc1ccc(OC(F)(F)F)cc1)c1ccc(F)c(F)c1 | 16% (inactive)
69 | Cc1ccc(C=NNC(=S)NCCCN2CCOCC2)s1 | 102% (active)
70 | Cc1cc(=O)[nH]c(-n2nc(C3CC3)cc2NC(=O)COc2ccc(F)cc2)n1 | 99.9% (active)
71 | CCOC(=O)c1ccc(N=Cc2c(O)c([N+](=O)[O-])cc3oc4c(c23)CCCC4)cc1 | 97.7% (active)
72 | Nc1scc(-c2ccc(Oc3ccccc3)cc2)[n+]1CCCS(=O)(=O)[O-] | 68.1% (active)
73 | Nc1c2ccccc2nc2ccccc12 (tested in a mixture with another compound) | 90.3% (active)
74 | CCC(=O)Nc1cc(-c2cccs2)nn1-c1nc(C)cc(=O)[nH]1 | 99.9% (active)
75 | CC(NC(=O)NCCc1ccc(F)cc1)c1ccccc1Br (stereo not drawn) | 31.6% (inactive)
76 | CC(C)(CNC(=O)c1ccccn1)c1ccccc1 | 65.7% (active)
77 | Cc1nc(CSc2ccc(C(=O)NNC(=O)c3ccc4c(c3)OCCO4)cc2)cs1 | 95.3% (active)
78 | COc1cccc(Nc2nccc3c2cc(-c2ccccc2)n3C)c1 | 87.3% (active)

Row | SMILES | inhibition
79 | Clc1ccc2nc(SCCC3CCCCC3)[nH]c2c1 | 23.7% (inactive)
80 | Clc1ccc(Nc2nccc3c2ncn3Cc2ccccc2)cc1 | 57.3% (active)
81 | O=C(Nc1ccc(OCc2ccco2)c(Cl)c1)N1CCOCC1 | 79% (active)
82 | CC(=O)Oc1ccc2c(=O)oc(COc3ccc(C)c(C)c3)nc2c1 | 60.8% (active)
83 | COc1ccc2c(c1)OC1(O)COc3cc(OC)c(OC)cc3C1=C2 (stereo not drawn) | 61.7% (active)
84 | CC(C)N(C(=O)c1ccc(-c2cccc(C(F)(F)F)c2)s1)C(C)C | 66.1% (active)
85 | Cc1cc(=O)[nH]c(-n2nc(C)cc2NC(=O)/C=C/c2ccc3c(c2)OCO3)n1 | 101% (active)
86 | O=c1c(NCc2ccc(F)cc2)nccn1Cc1ccc(Cl)cc1 | 96.5% (active)
87 | CC1(C(=O)Nc2ccc(F)c(-n3cccc3)c2)CCOCC1 | 49.2% (inactive)
88 | Cc1ccc(S(=O)(=O)CC(=O)Nc2sc3c(c2-c2nc4ccccc4s2)CCN(C)C3)cc1 | -29.9% (inactive)
89 | CN(Cc1cccc(C(=O)Nc2cn(C)nn2)c1)CC1Cc2ccccc2O1 (stereo not drawn) | 86.5% (active)
90 | COc1cccc(C2CC2C(=O)Nc2cnc(C3CC3)nc2)c1 (stereo not drawn) | 37.3% (inactive)
91 | COc1ccc(-n2cc(-c3ccccc3)c3c(NCC(OC)OC)ncnc32)cc1 | 19.7% (inactive)
92 | O=C(C1CCC1)N1CCC(CCc2ccc(-c3ccccc3)cc2)CC1 | 44.8% (inactive)
93 | CCCC(C)C(=O)Nc1ccc(-c2nccs2)cc1 (stereo not drawn) | 89.9% (active)
94 | CN(C)CCCNc1ncnc2c1c(-c1ccccc1)cn2-c1ccc(Br)cc1 | 97.2% (active)
95 | CCCCNC(=O)c1cc2sc3ccccc3c2s1 | 101% (active)
96 | COc1nc(C)ccc1CNC(=O)C(=O)Nc1cccc(F)c1F | 8.51% (inactive)
97 | CCCCCCCCCCCCCCCCCCN(C)C | 98.2% (active)
98 | CCn1ncc(CN2CCCC(C(=O)Nc3cccc(-c4cc5ccccc5[nH]4)c3)C2)c1C (stereo not drawn) | 24.9% (inactive)
99 | O=C1NC(=O)N(C2CCCCC2)C(=O)C1=CC=Cc1ccco1 | 19.5% (inactive)
100 | CN(Cc1cnn(-c2ccc(F)cc2)c1)c1nncc(-c2ccccc2)n1 | inactive
101 | Cc1c(CN2CCCC(CNC(=O)c3cccs3)C2)[nH]c2ccc(Cl)cc12 (stereo not drawn) | 78.8% (active)
102 | CC1(C)C2CCC1(C)C(NC(=O)Nc1nnc(C3CC3)s1)C2 (stereo not drawn) | 41% (inactive)
103 | CCOC(=O)C1(Cc2cccc(C(F)(F)F)c2)CCN(Cc2ccc(C#CCCO)cc2)CC1 | 51.2% (active)
